This passage reports inhibition results from PubChem BioAssay AID1259343 (VanderVen Lab, College of Veterinary Medicine, Cornell …, 2017).

Out of some 6,200 compounds screened, about 2,900 (47%) were called active. So high a share suggests a set chosen from earlier hits. This is one part of the list. A number with no mark means an inactive call. No stated cut-off is given here; in the data, active means inhibition above about 50%; inactive means the rest.

The nature of the assay: Mycobacterium tuberculosis growth inhibition, primary screen (AID 1259343). The note with it: inhibition: at 10 µM, active compounds read high; outcome: 10 uM.
As for `COCCn1c(SC(C)C)nc2ccc(Br)cc2c1=O`, the inhibition is -18.7%.
For `Cc1sc2nc(-c3ccco3)oc(=O)c2c1C` the value was -5.77%.
Consider `CCCOC(=NCCCN(C)C)NC(=O)c1ccc(Cl)c(Cl)c1`, for which the inhibition is 43.6%.
Regarding `Clc1ccccc1CSCc1csc(Cc2ccc3c(c2)OCO3)n1`, the inhibition was 11.8%.
`O=C1CCC(=O)N1OCCOc1cccc(Oc2ccccc2)c1`: the inhibition is 72% (active).
For `Cc1cccc(COc2ccc3c(C4CC4)noc3n2)c1` the value was 56% (active); for `Cc1nc(-c2ccc(Cl)cc2)nc(N2CCNCC2)c1Cc1ccccc1`, 97.6% (active); for `COc1ccc(COc2ccc(N(C)C(N)=O)cc2)c(Cl)c1`, 15.9%.
Then `S=c1[nH]nc(COc2ccc(Cl)cc2)o1`, with 91.8% (active); and `O=C(NCCc1ccc(Cl)s1)Nc1ccccn1`, with 35.1%; and `COc1ccccc1OCCCCOc1ccc(I)cc1`, with 91.3% (active).
In the case of `CC(SC1CCCC1)C(=O)N1CCCC1` (stereo unspecified), the inhibition was 52.1% (active).
Then `CNS(=O)(=O)c1cc(NC(=O)CNC(=O)C2CCCCC2)ccc1C`, with 8.53%; and `O=C(Cc1cc(-c2cc3ccccc3o2)on1)NCCc1ccccc1`, with 6.56%; and `O=[N+]([O-])c1ccc(Sc2ccc([N+](=O)[O-])cc2)cc1`, with 57.3% (active).
In the case of `COCc1nc(NCCC2=CCCCC2)c2cnn(C)c2n1`, the inhibition was -33.4%.
For `Cc1ccc(-n2nc3c(c2NC(=O)/C=C\c2ccccc2)CSC3)cc1` the value was 84% (active); for `Cn1c(COc2cccc3ccccc23)nc2ccccc21`, -3.53%.
Then `O=C(Cc1cc(-c2cc3ccccc3o2)on1)NCCCN1CCOCC1`, with 20.8%.
Regarding `CCOc1ccc(CSc2n[nH]c(-c3ccccn3)n2)nc1`, the inhibition was 99.6% (active).
Take `Cc1cc(NC(=O)COc2ccc(C3=CCN(C(N)=O)CC3)cc2)ccc1Br`: the inhibition is -21.6%.
For `COc1ccc([C@H]2Oc3cc(OC)cc(OC)c3C[C@H]2O)cc1` the value was 70.8% (active).
For `CC(NC(=O)C1Cc2cc(Cl)ccc2O1)c1ccc(F)c(F)c1` (stereo unspecified) the value was 59.3% (active).
For `CCCCCNc1ncnc2sc3c(c12)CCCC3` the value was -24.3%; for `CCOc1ccc(N=C2NC(=O)C(CC(=O)c3ccccc3)S2)cc1` (stereo unspecified), 54.9% (active); for `O=C(NCc1cc(Br)cs1)c1ccc(Cl)o1`, 37.9%.
Turning to `Cc1sc(NC2CCCC2)nc1-c1ccc(F)c(F)c1`, the inhibition was 34.8%.
For `CCCCCCC1C(C#N)=C(N)SC(N)=C1C#N` the value was 24.4%; for `Cc1cc(C(=O)Nc2ccc(C(C)C)cc2)c(C)o1`, 61.2% (active).
For `Nc1ncc(N=Nc2cccc(C(F)(F)F)c2)s1` the value was 2.91%.
For `Cc1nc(C(C)C)sc1C(=O)Nc1nc2ccccc2[nH]1` the value was 100% (active); for `COC(=O)CN1C(c2ccc(OC)cc2)=Nc2ccc(Br)cc2C1c1ccccc1` (stereo unspecified), 29.4%.
Turning to `Brc1cccc(N2CCC(CNc3ncccn3)C2)c1` (stereo unspecified), the inhibition was 90.2% (active).
Then `CN(Cc1ccc(Cl)cc1)c1ccc2c(C3CC3)noc2n1`, with 41.3%.
For `O=C(CC(O)(c1ccccc1)C(F)(F)F)N1CCN(Cc2ccc(Cl)cc2)CC1` (stereo unspecified) the value was 53.2% (active); for `O=C(c1c(-c2ccc(Br)cc2)c2ccccc2[nH]c1=O)C(F)(F)F`, 18.7%.
For `Cc1cc(NC(=O)Cc2cc(-c3ccc4c(c3)CC(C)O4)on2)no1` (stereo unspecified) the value was 34.1%; for `CCCCc1ccc(NC2=NC(C)(C)CS2)cc1`, 89.8% (active).
Regarding `Oc1ccc(Br)cc1C=NNc1ccc(F)cc1F`, the inhibition is 58.9% (active).
Then `O=C(OCC(=O)N1CCCC1)c1ccc([N+](=O)[O-])o1`, with 39%; and `O=C(Nc1ccc(Oc2cccnc2)cc1)C1CCN(Cc2nccs2)CC1`, with 88.5% (active); and `CNC(=O)C(C#N)C(=O)CCc1cccc(OC2CCCC2)c1` (stereo unspecified), with 54.1% (active).
In the case of `CS(=O)(=O)Nc1ccc(/C=C/C(=O)NCCc2cccc(F)c2)cc1`, the inhibition was 52.3% (active).
Then `Cc1nonc1CN(C)C(=O)c1coc(COc2cccc(C(F)(F)F)c2)n1`, with 22.3%; and `N#Cc1ccc(NS(=O)(=O)c2ccc(F)c(Cl)c2)nc1`, with 27%.
For `CCCc1cc(=O)[nH]c(-n2nc(C)cc2NC(=O)c2ccc(Br)cc2)n1` the value was 99.8% (active).
As to `CCOC(=O)Cn1c(=NC(=O)c2ccccc2[N+](=O)[O-])sc2cc(C(C)C)ccc21`, the inhibition was 3.22%.
For `Cc1cc(=O)[nH]c(-n2nc(C)cc2NC(=O)C(C)Oc2ccccc2)n1` (stereo unspecified) the value was 99.8% (active); for `C(=NC1=NN(c2ccccc2)CC1)c1ccccc1`, 54% (active).
Then `CCOc1ccc(OCCCOc2ccc([N+](=O)[O-])cc2)cc1`, with 23%; and `CC(O)c1cccc(OCc2ccc(S(=O)(=O)C(F)F)cc2)c1` (stereo unspecified), with 88.2% (active).
Then `O=S(=O)(Nc1ccc(F)c(F)c1)c1ccc(Cl)c(Cl)c1`, with 17.1%; and `CCc1nc(Nc2cccc(C(F)(F)F)c2)c2ccc(Cl)cc2n1`, with 88.9% (active); and `COc1cc(-c2c(NC(=O)CC(C)C)oc3c(C)cccc3c2=O)cc(OC)c1OC`, with -22.3%.
For `Cc1ccc(C#N)cc1S(=O)(=O)Nc1nnc(C(C)C)s1`, the inhibition is 31.9%.
Then `CCCc1ncc(CN2CCCC(C(=O)Nc3ccc(-c4cccc(OC)c4)cc3)C2)cn1` (stereo unspecified), with 68.2% (active); and `FC(F)(F)CN1CCC(NCc2ccc(-c3ccccc3Cl)s2)C1` (stereo unspecified), with 26.6%; and `CN(Cc1cccnc1)C(=O)c1cc(COc2ccc(F)c(F)c2)on1`, with 60.5% (active).
Regarding `CC(NC(=O)c1ccc(Oc2ccccc2)cc1)C1CCCO1` (stereo unspecified), the inhibition is 92.8% (active).
Then `CCCc1nc2oc3cc(OC)ccc3c(=O)c2c(=O)n1CCc1ccccc1`, with 4.8%.
Turning to `NC(=O)CSc1nnc(SCc2ccc(Cl)c(Cl)c2)s1`, the inhibition was 24.1%.
Then `COc1ccc(-n2nnc3c(SCC(N)=O)ncnc32)cc1`, with 14.3%; and `COc1ccccc1OCCCOc1ccccc1F`, with 80% (active); and `c1csc(CCNc2ncnc3sc4c(c23)CCC4)c1`, with -1.33%.
On to `CCN(C(=O)c1ccc2c(=O)n(CC)c(=O)[nH]c2c1)c1ccccc1C`, for which the inhibition was -22.1%.
Then `Cc1ccc(-c2nsc(C(=O)N3CCCC(C)C3)c2N)cc1` (stereo unspecified), with 47.8%.
`S=C(NCCc1ccccc1)NC1CCSc2ccccc21` (stereo unspecified): the inhibition is 31.4%.
As to `COc1cc(C)c2c(=O)cc(-c3ccccc3)oc2c1`, the inhibition was 47.7%.
For `O=C1CCCC(=NNC(=S)NC2CCCCC2)C1` the value was 55.2% (active); for `C[C@]12C=CC(=O)C=C1CC[C@@H]1C2=CC[C@]2(C)[C@@H](C(=O)CN3CCN(c4cc(N5CCCC5)nc(N5CCCC5)n4)CC3)CC[C@@H]12`, 89.9% (active).
Then `CC(CCC(=O)O)[C@H]1CCC2C3CC[C@@H]4C[C@H](O)CC[C@]4(C)C3C=C[C@@]21C` (stereo partly specified), with 34.3%; and `O=C(O)c1ccc(COc2cccc(Cl)c2)s1`, with 81.8% (active).
Then `COCCN(C)C(=O)c1cc(COc2cc(C)c(Cl)c(C)c2)on1`, with “inactive”; and `CCCCCCNS(=O)(=O)c1ccc(Br)s1`, with 78.5% (active); and `Cc1cc(=O)[nH]c(-n2nc(-c3cccs3)cc2NC(=O)c2cccs2)n1`, with 98.9% (active).
Consider `Cn1c(=O)c2c(S(C)=O)snc2n(C)c1=O` (stereo unspecified), for which the inhibition is 100% (active).
`NC(=S)Nc1ccc(Cl)cc1`: the inhibition was 7.09%.
Take `NC(Cc1ccc(C(F)(F)F)cc1)c1csc(Nc2ccccn2)n1` (stereo unspecified): the inhibition was 47%.
Turning to `CCCCCCCCN=C1NC(=O)CS1`, the inhibition is 95.8% (active).
`CN(Cc1cnccn1)c1ccc(-c2nc(-c3cccc(Cl)c3)no2)cn1`: the inhibition is 80.1% (active).
For `COc1ccc(-c2noc(CN3CCC(c4nc5ccccc5o4)CC3)n2)cc1` the value was 81.3% (active); for `Cn1cccc1C1CCCCCN1C(=O)c1ccc(NC2CC2)nc1` (stereo unspecified), -11.4%; for `CCOC(=O)C1(Cc2cccc(OC)c2)CCN(CC#Cc2ccccc2)CC1`, 28.5%.
Take `Cc1c(CCCl)c(Cl)n2c(nc3ccccc32)c1C#N`: the inhibition is 56.3% (active).
For `O=C(CSc1ccc2nc(-c3ccccc3)cn2n1)c1ccccc1` the value was 65.7% (active); for `CC(C)NS(=O)(=O)Cc1ccc(CNC(=O)Nc2ccc(-c3ccccc3)cc2)cc1`, -37.3%; for `CC(CCc1ccccc1)NC(=O)NCCC1CCCC1` (stereo unspecified), -6.93%.
With `O=C(C=Cc1cccs1)NC1CCCC1`, the inhibition was 21.5%.
For `O=C(/C=C/c1ccccc1)c1ccc(O)cc1O` the value was 96.2% (active); for `COc1cc(C=Nc2ccc3ncccc3c2)cc(OC)c1OC`, -5.15%; for `CC(C)c1cccc(N(C)Cc2cncn2C)c1`, 42.1%.
Then `CC(=NNC(=O)COc1ccc(F)cc1)c1ccc2c(c1)Nc1ccccc1S2`, with 16%.
Regarding `Fc1cccc(F)c1-c1nc(CSc2nccc(C(F)(F)F)n2)cs1`, the inhibition is 51.8% (active).
Then `COC(=O)C1=C(OC)C(=O)OC12C=CC(=O)C=C2`, with -11.4%.
Regarding `CC1CCN(S(=O)(=O)NCc2cc(-c3ccccc3)on2)CC1`, the inhibition is 20.4%.
For the compound `O=C(NN=Cc1ccncc1)c1cc(-c2ccc(Cl)s2)[nH]n1`, the inhibition was 16.5%.
For the compound `Oc1ccc(C=NNc2ncc(C(F)(F)F)cc2Cl)c(O)c1O`, the inhibition was 17.8%.
For `CC12CCC(CC1=NNc1nc3ccccc3o1)C2(C)C` (stereo unspecified) the value was 83.6% (active); for `COc1ccc(CC2CCN(S(=O)(=O)c3ccc(C#N)cc3)CC2)cc1`, 52.4% (active); for `COc1cccc(C(=O)Nc2cc(C)nn2-c2nc(C)c(C)c(=O)[nH]2)c1OC`, 7.56%.
For `O=S(=O)(Nc1ccc2c(c1)CCC2)c1ccc(F)cc1` the value was -4.64%.

Broadly, the inhibition is the drop in the measured response relative to a control, in per cent.
